Source: PubChem (National Center for Advancing Translational Sciences (NCATS))
Compounds with a hit are over-represented: about 19% of the library has one in this group of screens.
TGFb inhibitor: qHTS for Inhibitors of TGF-b; Potency, µM (series often up to 46.1 µM), without a hit: at the highest dose activity, negative = inhibition, actives largely listed as inhibitors; AID 588855, 2011; 1.2% of 410,000 active; HepG2 CAGA-GFP TGF-b/SMAD3 reporter, GFP fluorescence, 18 h; TGF-beta stimulated, 500 pg/mL final; further: potency means the concentration at half of the fitted maximal effect; on the % scale 0 is the no-effect control and ±100 the full control effect; nearly all actives have a fitted effect of over 65% in size
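Read-out: total well GFP (ex488/em500-530) summed from mean per-cell fluorescence. Cells: HEPG2 CAGA-GFP, 1% FBS DMEM, 18 h at 37 degrees C with 500 pg/mL final TGF-beta. Unstimulated wells served as the full-inhibition control; stimulated DMSO wells = 0%.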
IL1B secr inh: qHTS for Inhibitors of Inflammasome Signaling: IL-1-beta AlphaLISA Primary Screen; THP-1 LPS/ATP IL-1B secretion, AlphaLISA, 16 h; active compounds read low; activity change, % at 57.5 µM; 4.7% of 360,000 active; in the data active means activity change below about -50%; inconclusive means mostly about -30% to -49%; further: on the % scale 0 is the no-effect control and ±100 the full control effect
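THP-1 cells pretreated 1 hr with compounds (up to 57.5 uM final), then stimulated with LPS (250 ng/mL final) plus ATP (1.25 mM final); secreted IL-1B measured by AlphaLISA after 16 hr, decreased signal indicating inhibition.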
TDP1 inh: qHTS Assay for Inhibitors of Tyrosyl-DNA Phosphodiesterase (TDP1); recombinant TDP1, AlphaScreen DNA substrate cleavage; Potency, µM (titrated, usually from 130 µM), inactives show at the top dose activity change, negative = inhibition, actives largely listed as inhibitors; 0.28% of 350,000 active; AID 485290, 2010; further: potency means the concentration at half of the fitted maximal effect; on the % scale 0 is the no-effect control and ±100 the full control effect; nearly all actives have a fitted effect of over 40% in size
Target sequence (Q9NUW8 whole entry, looked up): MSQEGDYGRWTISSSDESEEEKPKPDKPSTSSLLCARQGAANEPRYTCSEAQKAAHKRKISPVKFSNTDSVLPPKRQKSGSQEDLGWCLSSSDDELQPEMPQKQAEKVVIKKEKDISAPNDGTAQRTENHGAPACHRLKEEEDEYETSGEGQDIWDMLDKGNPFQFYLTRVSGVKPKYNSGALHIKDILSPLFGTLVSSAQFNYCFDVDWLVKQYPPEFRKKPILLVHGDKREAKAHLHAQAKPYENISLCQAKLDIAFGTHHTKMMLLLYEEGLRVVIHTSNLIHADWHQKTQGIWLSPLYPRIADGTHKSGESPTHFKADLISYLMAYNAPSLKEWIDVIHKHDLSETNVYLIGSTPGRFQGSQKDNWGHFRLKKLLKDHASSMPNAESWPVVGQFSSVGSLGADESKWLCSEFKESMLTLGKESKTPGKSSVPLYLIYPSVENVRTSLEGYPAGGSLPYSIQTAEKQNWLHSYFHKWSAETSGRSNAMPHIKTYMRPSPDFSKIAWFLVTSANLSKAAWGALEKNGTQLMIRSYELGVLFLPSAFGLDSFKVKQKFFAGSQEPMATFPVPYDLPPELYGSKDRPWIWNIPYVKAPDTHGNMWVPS
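Tdp1 1 nM final; 15 min RT w/ cpd; substrate 15 nM, 5 min; beads 10 ug/ml, 10 min; AlphaScreen read. Neg ctrl: no enzyme.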
HepG2 tox: qHTS for Inhibitors of TGF-b: Cytotox Counterscreen. HepG2 CAGA-GFP viability, ATP luminescence, 18 h. Potency, µM (titrated, usually from 46.1 µM), without a hit: at the top dose activity change, negative = cytotoxicity, most hits filed as cytotoxic. 0.76% of 410,000 active. AID 588856, 2011; further: potency means the concentration at half of the fitted maximal effect
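HepG2 CAGA-GFP cells (1000/well, DMEM with 1% FBS) received compound, then TGF-beta at 500 pg/mL final, and were incubated 18 hours at 37 degrees C. Viability was read by CellTiter-Glo luminescence. Media-only wells were set as complete cell-killing and DMSO as no toxicity.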
DT40 TDP1 no CPT: qHTS for Inhibitors of human tyrosyl-DNA phosphodiesterase 1 (TDP1): qHTS in cells in absence of CPT; AID 686978, 2013; DT40 Tdp1-/- hTDP1 cells, no CPT, ATP luminescence, 48 h; 15% of 420,000 active; Potency, µM (series often up to 46.2 µM), without a hit: top-dose activity change, negative = growth inhibition, usual class: inhibitors; further: potency means the concentration at half of the fitted maximal effect; on the % scale 0 is the no-effect control and ±100 the full control effect; nearly all actives have a fitted effect of over 55% in size
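Compound effects on proliferation are scored in DT40 Tdp1-/-;hTDP1 cells in the absence of CPT. ATP levels (CellTiter-Glo luminescence) are recorded after a ≥48 hr, 37 °C incubation.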
DT40 TDP1 CPT: qHTS for Inhibitors of human tyrosyl-DNA phosphodiesterase 1 (TDP1): qHTS in cells in presence of CPT | chicken DT40 Tdp1-/-;hTDP1 cells + 20 nM CPT, ATP luminescence, 48 h | 12% of 420,000 active | Potency, µM (top dose mostly 46.2 µM), inactives show top-dose activity change, negative = growth inhibition, actives largely listed as inhibitors; further: potency means the concentration at half of the fitted maximal effect; on the % scale 0 is the no-effect control and ±100 the full control effect; nearly all actives have a fitted effect of over 55% in size
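Chicken DT40 Tdp1-/- cells complemented with human TDP1, 400 cells/well, exposed to compounds plus 20 nM camptothecin for at least 48 h at 37 C; viability read as ATP content by CellTiter-Glo luminescence.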
The depositor's hits bear a star; u = inconclusive; x = no result shown; ! = not confirmed by another sample; [ ] = remark or other dose. Unless noted, the call rests on the fitted dose curve; in most records, active means well fitted curve in the direction sought with a large enough effect; inconclusive means small, poorly fitted or top-dose-only effect, or another doubt; inactive means no such curve, though single readings can be large; an effect the other way counts as inactive or inconclusive.

SMILES | TGFb inhibitor | IL1B secr inh | TDP1 inh | HepG2 tox | DT40 TDP1 no CPT | DT40 TDP1 CPT
CCCCCCCC1=Cc2ccccc2C(CC(=O)c2ccccc2)N1C(=O)OC (stereo not drawn) | x | x | 6%[21 µM] | x | x | x
COc1ccc(C2=NOC(Cn3nc(-c4ccccc4)cc3C(=O)NCc3ccc(C)cc3)C2)cc1 (stereo not drawn) | 1% | 0 | 0% | 0% | -14% | -26%
c1ccc(Nc2nc3ccccc3o2)cc1 | -6% | 18 | 4% | -2% | -8% | -25%
COc1ccc(Nc2nc(CN3CCOCC3)nc3sc4c(c23)CCC(C)C4)cc1OC (stereo not drawn) | x | x | 5% | x | x | x
COC(=O)/C(=N/Nc1ccccc1)N1CCCc2ccccc21 | -2% | -27 | 5% | -9% | u | u
COc1cccc(CN2CCN(Cc3cc4ccccc4[nH]3)CC2CCO)c1 (stereo not drawn) | 22µM* | -11 | x | 17% | u | u
CC(C)CC(=O)Nc1ccc(C(=O)COc2ccc(-c3nnco3)cc2)cc1 | 11% | -13 | -2% | -24% | 23µM* | u
CCOc1ccc(-n2c(C)cc(/C=N/N(C)C)c2C)cc1 | -19% | 28 | 8% | -14% | 7.3µM* | 9.2µM*
COc1ccc(OC)c(/C=N/N2CCN(c3ccc(Cl)cc3)CC2)c1 | -14% | -13 | x | -2% | u | u
Cn1c(SCC(=O)N2CCN(c3ccccc3)CC2)nnc1-c1c[nH]c2ccccc12 | u | -9 | 8% | -43% | u | u
CO[C@H]1COC(=O)C/C=C\[C@H](C)[C@H](OC)COC(=O)[C@@H](C)COC(=O)C/C=C\[C@@H]1C | x | x | 3%[21 µM] | x | x | x
c1cc2[nH]snc2c2nc(C3CC3)nc12 | u | -86* | 2% | -61% | 13µM* | 18µM*
CCOc1ccc(NS(=O)(=O)c2ccc(C(=O)N3CCN(c4ncccn4)CC3)cc2)cc1 | -21% | 0 | 3% | 17% | 8.2µM* | 9.2µM*
COc1ccc(-n2cc(CN3CCC(OC)CC3)c(-c3cccc(F)c3)n2)cc1 | 7% | -25 | -3% | 9% | 1% | -1%
COc1ccc(C(CC(=O)c2ccc(C)cc2)C(C#N)C#N)cc1OC (stereo not drawn) | u | -100* | 14% | -50% | 5.2µM* | 4.1µM*
COc1ccccc1-c1cncnc1NCc1cccs1 | x | x | x | x | -24% | -2%
CCCN1C(=O)/C(=C/c2ccc(C)s2)SC1=Nc1ccc(OC)cc1 | 3% | -11 | 4% | -4% | u | u
Cc1ccc2oc(C(=O)Nc3c(C(=O)Nc4ccccc4)oc4ccccc34)cc(=O)c2c1 | -12% | x | 2% | 4% | -8% | -20%
Cc1cc(O)c(-c2cc(O)c(C)cc2O)cc1O | u | -99* | 8% | 22µM* | 3.3µM* | 5.2µM*
COc1cccc(C(=O)N2C(C(=O)O)CSC2c2ccccc2Cl)c1 (stereo not drawn) | 9% | 25 | 3% | -3% | 3% | -3%
CC(=O)Nc1c(-c2ccc(Cl)cc2)c(=O)c2ccccc2n1C | 19% | 44 | x | 4% | -3% | 10%
O=C(Nc1ccc(OC(F)(F)F)cc1)C1CCCCN1S(=O)(=O)c1ccccc1 (stereo not drawn) | u | u | -10% | -27% | 15µM* | u
Cc1ccc(S(=O)(=O)CCc2nnc(NC(=O)c3ccccn3)s2)cc1 | u | 0 | -7% | -31% | 21µM* | u
